# IDE exosite inh – displaces the probe from the exo-site of human IDE | 17,000 tested, 6.3% active | AID 1259349 | z-score at 20 µM | purified IDE, FL-6b probe fluorescence polarization; active compounds read low;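 active = z-score of -3 or lower, meaning strong loss of probe binding signal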;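 note: His-tagged human IDE residues 42-1019 made in E. coli with 30 nM FL-6b probe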
# * hit, by the source's call. This is one part of a sample in which hits are shown more often than they occur.
SMILES,IDE exosite inh
CCS(=O)(=O)Nc1ccc2c(c1)C(=O)N(C)[C@H]1CC[C@H](CC(=O)NCCCN3CCOCC3)O[C@H]1CO2,-0.21
COc1ccc2c3c(n(C)c2c1)[C@@H](CO)N(S(C)(=O)=O)CC31CCN(C(=O)Nc2cccc(F)c2)CC1,-1.3
CC(=O)N1CCCCN2[C@H](C1)[C@@H](c1ccc(-c3cccc(C)c3)cc1)[C@@H]2CO,-14*
N#C[C@H]1[C@H](c2ccc(-c3ccccc3F)cc2)[C@@H](CO)N1C(=O)c1ccccn1,0.88
O=C(C1CCOCC1)N1CC(=O)N2[C@H](C1)[C@@H](c1ccc(C#CC3CC3)cc1)[C@@H]2CO,-1.1
O=C(C[C@H]1CC[C@@H]2[C@H](COC[C@H](O)CN2C(=O)c2ccncc2)O1)NCc1cc(F)cc(F)c1,0.45
CCCC(=O)Nc1ccc2c(c1)OC[C@@H](C)NC[C@H](C)[C@H](OC)CN(C)C2=O,0.71
CCC(=O)N1CCCCN2[C@H](C1)[C@H](c1ccc(/C=C/c3ccccc3)cc1)[C@@H]2CO,-10*
O=C(c1cccnc1)N1CCCCN2[C@H](CO)[C@H](c3ccc(C#Cc4cccnc4)cc3)[C@H]2C1,4.7
CN(C)CC(=O)N1CCCCN2[C@@H](CO)[C@@H](c3ccc(/C=C/c4ccccc4)cc3)[C@@H]2C1,-12*
O=C(Cc1ccccn1)N1CC(=O)N2[C@@H](CO)[C@H](c3ccc(-c4ccc(F)cc4)cc3)[C@@H]2C1,1.4
O=C(C[C@@H]1CC[C@@H]2[C@H](COC[C@H](O)CN2S(=O)(=O)c2cccc(Cl)c2)O1)N1CCOCC1,1.3
N#C[C@@H]1[C@@H](c2ccc(-c3ccccc3F)cc2)[C@@H](CO)N1C(=O)C1CCC1,1.2
COCC(=O)Nc1ccc2c(c1)[C@@H]1C[C@@H](CC(=O)N3CCOCC3)O[C@@H](CO)[C@@H]1O2,0.69
Fc1ccc(CN2[C@@H]3CNC[C@H]2C3c2ccc(-c3ccncc3)cc2)cc1 (stereo partly specified),2.2
COCC(=O)N1[C@H](C#N)[C@@H](c2ccccc2-c2ccc(C)cc2)[C@@H]1CO,3.1
CN(C)C(=O)c1cccc(-c2ccc(C3[C@H]4CNC[C@@H]3N4Cc3cccc(C(F)(F)F)c3)cc2)c1 (stereo partly specified),2.6
Cc1cccc(-c2ccc([C@H]3[C@H]4CN(Cc5cncnc5)CCCCN4[C@H]3CO)cc2)c1,-6*
COc1cccc(-c2ccc([C@@H]3[C@@H](CO)N4C(=O)CN(C(=O)c5cccnc5)C[C@@H]34)cc2)c1,-3.7*
COCC(=O)NC[C@H]1[C@@H](c2ccccc2)[C@@H](CO)N1C(=O)c1ccccc1,-0.093
c1ccc(-c2ccc([C@H]3[C@H]4CNC[C@@H]3N4Cc3cc(-c4ccccc4)on3)cc2)cc1,0.12
Cc1ccccc1S(=O)(=O)Nc1ccc2c(c1)C(=O)N(C)[C@@H]1CC[C@H](CC(=O)O)O[C@@H]1CO2,-1.1
Cc1ccccc1-c1ccc(C2[C@@H]3CN(Cc4cccnc4)C[C@H]2N3)cc1 (stereo partly specified),-14*
N#C[C@@H]1[C@H](c2ccc(-c3ccccc3F)cc2)[C@H](CO)N1C(=O)C1CCOCC1,-0.72
CC(C)C#Cc1ccc([C@H]2[C@@H](CO)N3C(=O)CN(S(=O)(=O)c4ccccc4)C[C@H]23)cc1,0.72
SMILES,IDE exosite inh
COc1ccc(-c2ccc([C@H]3[C@@H](C#N)N[C@@H]3CO)cc2)cc1,3.1
O=C(NC[C@H]1[C@@H](c2ccccc2)[C@@H](CO)N1C(=O)C1CC1)NC1CCCC1,4
COc1ccccc1-c1ccc([C@@H]2[C@@H](CO)N3CCCCN(C(=O)c4cccnc4)C[C@H]23)cc1,0.079
COc1ccc(-c2ccc([C@@H]3[C@@H](CO)N4C(=O)CN(Cc5ccc(F)cc5)C[C@H]34)cc2)cc1,2.9
COc1ccccc1CNC(=O)C[C@@H]1CC[C@H]2[C@@H](COC[C@@H](O)CN2Cc2ccc3c(c2)OCO3)O1,-1
O=S(=O)(Cc1ccccc1)N1CCCCN2[C@H](CO)[C@H](c3ccc(-c4cncnc4)cc3)[C@H]2C1,0.63
Cc1cccc(-c2ccc([C@H]3[C@H]4CN(C(=O)c5ccncc5)CCCCN4[C@H]3CO)cc2)c1,-3*
COc1ccccc1-c1ccccc1[C@H]1[C@H](C#N)N(C(=O)C2CC2)[C@H]1CO,3.4
C[C@@H]1CC=CC[C@@H](c2ccc3c(c2)OCO3)NC(=O)[C@@H](C)N(C)C(=O)c2ccccc2O1 (mixture of isomers),-0.3
CCS(=O)(=O)Nc1ccc2c(c1)C(=O)N(C)[C@@H]1CC[C@@H](CC(=O)N3CCN(C)CC3)O[C@H]1CO2,0.27
O=C(CC1CC1)N1CC(=O)N2[C@@H](CO)[C@H](c3ccc(-c4ccccc4)cc3)[C@@H]2C1,-0.6
O=C(C1CCCCC1)N1C[C@@H]2N[C@H](C1)C2c1ccc(-c2ccccc2F)cc1 (stereo partly specified),0.62
CCCNC(=O)N1[C@H](C#N)[C@@H](c2ccc(-c3cccc(OC)c3)cc2)[C@H]1CO,-1.3
Cc1ccc(-c2ccc([C@H]3[C@@H](CO)N4C(=O)CN(C(=O)Nc5cccc(F)c5)C[C@H]34)cc2)cc1,2.8
CN(C)CC#Cc1ccc([C@@H]2[C@H]3CN(CC4CC4)CCCCN3[C@H]2CO)cc1,4.2
CC(C)NC(=O)N1CCCCN2[C@H](C1)[C@@H](c1ccc(C#Cc3ccccc3)cc1)[C@@H]2CO,-3.7*
C/C=C/c1ccc(C2[C@@H]3CN(C(=O)CN4CCOCC4)C[C@H]2N3)cc1 (stereo partly specified),1.1
OC[C@@H]1[C@H](c2ccc(-c3cccnc3)cc2)[C@H]2CN(CC3CC3)CCCCN12,0.7
COCC(=O)N1CC(=O)N2[C@H](C1)[C@@H](c1ccc(-c3ccccc3F)cc1)[C@@H]2CO,-2.6
CN(C)CC(=O)N[C@@H]1C=C[C@@H](CC(=O)NCc2ccc(Cl)cc2)O[C@@H]1CO,0.72
O=C(NC1CCCC1)N1CCCCN2[C@H](CO)[C@@H](c3ccc(-c4cccnc4)cc3)[C@@H]2C1,-1.3
Cc1ccccc1-c1ccc([C@H]2[C@H](CO)N3C(=O)CN(C(=O)c4ccncc4)C[C@@H]23)cc1,-7.4*
N#C[C@@H]1[C@H](c2ccc(C#CCC3CCCC3)cc2)[C@@H](CO)N1C(=O)CN1CCOCC1,2.5
N#C[C@H]1[C@@H](c2ccc(C3=CCCC3)cc2)[C@@H](CO)N1C(=O)Nc1ccccc1F,2.4
Cc1ccccc1-c1ccc([C@H]2[C@H](CO)N3CCCCN(C(=O)Nc4ccc(F)cc4)C[C@@H]23)cc1,-2.4
COc1ccc(-c2ccc([C@@H]3[C@@H](CO)N4C(=O)CN(C(=O)c5cccnc5)C[C@@H]34)cc2)cc1,0.76
COc1ccc(-c2ccc([C@H]3[C@@H](C#N)N(C(=O)NC(C)C)[C@H]3CO)cc2)cc1,-0.11
CCC(=O)N1CCCCN2[C@@H](CO)[C@@H](c3ccc(C#Cc4ccccc4)cc3)[C@@H]2C1,-7.7*
CS(=O)(=O)N1CC(=O)N2[C@H](C1)[C@H](c1ccc(C#Cc3ccc(F)cc3)cc1)[C@@H]2CO,0.35
COc1ccc(C#Cc2ccc([C@@H]3[C@@H](CO)N4C(=O)CN(C(C)=O)C[C@H]34)cc2)cc1,3.6
